Screens (PubChem BioAssay)
Six1-Eya2 inh: inhibitors of human Six1/Eya2 interaction; activity change, % (concentration not given with the values); hit rate 0.56% among 360,000; Q15475+O00167; AID 651725; AlphaScreen GST-Six1/His-Eya2 binding, biochemical; active compounds read low; in the data active means activity change below about -65%; inconclusive means mostly about -30% to -63%
Target sequence (O00167 whole entry, looked up): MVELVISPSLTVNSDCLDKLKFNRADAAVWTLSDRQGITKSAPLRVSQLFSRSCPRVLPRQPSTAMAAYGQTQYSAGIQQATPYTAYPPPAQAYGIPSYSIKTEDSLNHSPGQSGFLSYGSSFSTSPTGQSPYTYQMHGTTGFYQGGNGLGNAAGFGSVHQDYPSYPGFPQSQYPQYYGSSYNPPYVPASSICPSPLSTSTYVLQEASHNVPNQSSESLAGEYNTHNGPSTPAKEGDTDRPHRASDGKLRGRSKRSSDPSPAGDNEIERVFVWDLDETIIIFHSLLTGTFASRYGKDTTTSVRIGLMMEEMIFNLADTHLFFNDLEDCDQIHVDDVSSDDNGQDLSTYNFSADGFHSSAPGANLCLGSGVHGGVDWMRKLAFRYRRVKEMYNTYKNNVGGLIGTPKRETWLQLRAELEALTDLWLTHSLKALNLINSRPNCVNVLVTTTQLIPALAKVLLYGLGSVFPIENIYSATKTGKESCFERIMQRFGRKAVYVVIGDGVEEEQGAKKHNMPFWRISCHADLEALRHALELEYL
Target sequence (Q15475 whole entry, looked up): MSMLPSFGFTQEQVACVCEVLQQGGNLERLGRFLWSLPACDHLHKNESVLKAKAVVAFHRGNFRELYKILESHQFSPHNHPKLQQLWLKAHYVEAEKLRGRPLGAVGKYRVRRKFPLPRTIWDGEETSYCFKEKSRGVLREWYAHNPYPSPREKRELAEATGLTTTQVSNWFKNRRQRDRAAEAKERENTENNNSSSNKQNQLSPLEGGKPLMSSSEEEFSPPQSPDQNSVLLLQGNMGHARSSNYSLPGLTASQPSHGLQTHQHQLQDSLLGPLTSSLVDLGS
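AlphaScreen with GST-Six1 and His-Eya2 (5X mix: 250 nM and 500 nM), glutathione donor and nickel acceptor beads; buffer 50 mM Tris pH 8.0, 300 mM NaCl, 1 mM TCEP; 1 h at 37 C in the dark.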
CtBP-E1A inh: blocks the CtBP interaction with E1A; hit rate 0.49% among 340,000; AlphaScreen GST-E1A/His-CtBP binding, 1536-well; active compounds read low; activity change, % (concentration not given with the values); AID 651724; in the data active means activity change below about -65%; inconclusive means mostly about -30% to -63%
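GST-E1A and His-tagged CtBP (125 nM each as 5X stock) were preincubated with pin-transferred compound for 2 h at 37 °C in the dark, then glutathione donor and nickel acceptor beads were added for 1 h before AlphaScreen reading.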
TDP1 cell noCPT: qHTS for Inhibitors of human tyrosyl-DNA phosphodiesterase 1 (TDP1): qHTS in cells in absence of CPT | hit rate 15% among 420,000 | AID 686978, 2013 | Potency, µM (highest dose often 46.2 µM), usual class: inhibitors | DT40 Tdp1-/- hTDP1 cells, no CPT, ATP luminescence, 48 h; further: nearly all actives have a fitted effect of over 55% in size
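Seeded 400 DT40-hTDP1 cells/well (vehicle DMSO, no 20 nM CPT); pinned compounds; ≥48 hr at 37 °C; CellTiter-Glo luminescence as viability measure.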
IL-1B inflam inh: blocks inflammasome-driven IL-1 beta release; THP-1 LPS/ATP IL-1B secretion, AlphaLISA, 16 h; active compounds read low; activity change, % at 57.5 µM; hit rate 4.7% among 360,000; in the data active means activity change below about -50%; inconclusive means mostly about -30% to -49%
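THP-1 cells pretreated 1 hr with compounds (up to 57.5 uM final), then stimulated with LPS (250 ng/mL final) plus ATP (1.25 mM final); secreted IL-1B measured by AlphaLISA after 16 hr, decreased signal indicating inhibition.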
TDP1 block: TDP1 (human) enzyme inhibition | Q9NUW8 | recombinant TDP1, AlphaScreen DNA substrate cleavage | Potency, µM (top dose mostly 130 µM), usual class: inhibitors | hit rate 0.28% among 350,000 | AID 485290; further: nearly all actives have a fitted effect of over 40% in size
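Enzyme-compound mixtures sat 15 min at room temperature, followed by a 5 min reaction with 15 nM final substrate and 10 min with AlphaScreen beads. Recombinant human Tdp1 was used at 1 nM final.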
DT40 TDP1 CPT: growth inhibition of DT40 Tdp1-/-;hTDP1 cells with camptothecin (screen for TDP1 inhibitors) | Potency, µM (series often up to 46.2 µM), usual class: inhibitors | hit rate 12% among 420,000 | chicken DT40 Tdp1-/-;hTDP1 cells + 20 nM CPT, ATP luminescence, 48 h | AID 686979; further: nearly all actives have a fitted effect of over 55% in size
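Chicken DT40 Tdp1-/- cells complemented with human TDP1, 400 cells/well, exposed to compounds plus 20 nM camptothecin for at least 48 h at 37 C; viability read as ATP content by CellTiter-Glo luminescence.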
Hits are given with their value; – = inactive; ? = inconclusive; · = no result given; [ ] = remark or other dose. Shown are actives, neighbours in structure and some others; about 18% of the full set was active somewhere. Unless noted, the call rests on the fitted dose curve; in most records, active means well fitted curve in the direction sought with a large enough effect; inconclusive means small, poorly fitted or top-dose-only effect, or another doubt; inactive means no such curve, though single readings can be large; an effect the other way counts as inactive or inconclusive.

SMILES	Six1-Eya2 inh	CtBP-E1A inh	TDP1 cell noCPT	IL-1B inflam inh	TDP1 block	DT40 TDP1 CPT
COC(=O)c1ccccc1NC(=O)c1ccc(-c2ccc(Br)cc2)o1	–	–	1.6µM	–	–	–
COc1ccc(CN2CCCC(c3nc(-c4ccncc4)ncc3-c3ccccc3C)C2)c(OC)c1 (centres undefined)	·	·	?	·	·	2.6µM
COc1cc(OC)cc(C(=O)Nc2cccc(NC(=O)c3cccs3)c2)c1	–	–	?	–	·	?
CCn1c(=N)c(C(=O)NC2CCCCC2)cc2c(=O)n3cccc(C)c3nc21	·	·	–	·	·	–
COc1ccc(/C=N/NC(=O)c2cc(-c3ccccc3)nc3ccccc23)cc1O	–	–	1.3µM	–	·	10µM
NC(CO)C(=O)NNCc1ccc(O)c(O)c1O (centres undefined)	–	?	4.61µM	–	?	3.66µM
Cc1ccccc1Nc1nn2c(=O)c3ccccc3nc2s1	–	–	?	–	–	?
COc1ccc(-c2cc3ccccc3n2CC(O)CNCCO)cc1 (centres undefined)	–	–	14.6µM	–	–	23.1µM
CCCNC(=O)c1ccc2c(c1)nc1n2CCCCC1	·	·	–	·	–	–
COC(=O)C1=CO[C@@H](O[C@@H]2O[C@H](CO)[C@@H](O)[C@H](O)[C@H]2O)[C@H]2[C@@H]1C(=O)C[C@@H]2C	–	–	–	–	–	–
CCN(CC(=O)Nc1cc(Cl)ccc1C)C(=O)c1cc([N+](=O)[O-])ccc1N1CCOCC1	–	–	–	–	·	–
COc1cccc(NC(=O)/C(C#N)=C/c2c(C)n(Cc3ccc(Cl)cc3)c3ccccc23)c1	·	·	?	·	–[2.28 µM]	–
COc1ccc(N(C)C(=O)c2cc3c(s2)-c2ccccc2OC3)c(OC)c1	–	–	9.2µM	-73.0	·	14.6µM
CCCCn1nnnc1C(c1ccccc1)N1CCN(c2ccccc2)CC1 (centres undefined)	–	–	?	–	·	?
Fc1ccc(COc2ccc(Br)cc2CNCc2ccncc2)cc1	–	–	?	-78.8	–	?
CCCNC(=O)c1cc2c(c(-c3cccc(-c4ccc(F)cc4)c3)n1)[C@H](CCO)N(S(=O)C(C)(C)C)C2 (some centres undefined)	–	–	23µM	?	·	?
Cc1cccc(-n2nnc(C(=O)Nc3ccc(F)cc3)c2N)c1	–	–	?	–	–	?
Cc1csc(NC(=O)c2cc3c(s2)-c2ccccc2OC3)n1	–	–	–	–	–	–
Nc1nc(N)c(Cc2ccc(Cl)cc2Cl)c(N)n1	–	–	23.1µM	–	–	25.9µM
CCC[C@@H](CN1CCC[C@H]1CN1C(N)=NC[C@@H]1Cc1ccccc1)N1C[C@@H](Cc2ccccc2)N(CCc2ccc(Cl)c(Cl)c2)C1=N	–	–	?	-53.0	–	?
Cc1cccc(N2C(=O)C(CC(=O)Nc3ccc(Cl)cc3)N(Cc3ccco3)C2=O)c1 (centres undefined)	·	·	?	·	–	?
CCOC(=O)C1=C(O)/C(=C\c2cc(C)n(-c3ccc(F)cc3)c2C)N=C1C	–	–	15µM	–	–	?
Cc1ccc(C)c(-c2csc(NC(=O)C3=COCCO3)n2)c1	–	–	16.4µM	–	·	20.6µM
Oc1cccc(/C=C/c2ccc3cccc(O)c3n2)c1	–	?	16µM	–	·	18µM
Cc1ccc(NC(=O)N2CCc3ccccc3C2)c(C)c1	–	–	–	–	–	–
Cc1ccc(/C=N\NC(=O)Cc2noc3ccccc23)cc1	–	–	–	–	·	–
Cc1nc2c3ccccc3nc(NNC(=O)CCC(=O)N3CCN(c4ccccc4)CC3)n2n1	–	·	?	–	–	?
COc1ccc(Cl)cc1S(=O)(=O)N(C)CC(=O)NCc1ccccn1	–	–	–	–	–	–
COc1ccc(C(=O)Nc2cccc3c2CCCC3)cc1	–	–	5.8µM	–	·	10µM
